Data taken from PubChem BioAssay (NCI).
The panel holds about 79,000 compounds, 15% with a hit somewhere; the sample as a whole holds those more often. Values without a mark were called inactive. The source made the active and inactive calls. Rule as the data show it: active = growth inhibition above about 70%; inactive = the rest.

Assay: NCI Yeast Anticancer Drug Screen. Data for the mec2-1 strain (AID 157)
Details: S. cerevisiae mec2-1 strain, at 50.0 µM (retest, dose inferred, filed as 5.0), active compounds read high
Method in brief: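 Strain: mec2-1 (DNA repair/cell cycle alteration). Compound exposure, then growth measured; inhibition expressed relative to vehicle.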

| Compound | growth inhibition |
| --- | --- |
| O=C(CBr)Nc1ccc(Cc2ccc(NC(=O)CBr)cc2)cc1 | 0% |
| CCOC(=O)Sc1nc2ccccc2[nH]1 | 3% |
| C=C1OC(=O)C(=O)N1CC(=O)O | -54% |
| Nc1ncnc2c1ncn2C1OCC(O)C1O (stereo not given) | 68% |
| CCOC(=O)C(Cc1cc(I)c(Oc2ccc(OC)cc2)c(I)c1)NC(C)=O (stereo not given) | 96% (active) |
| BrCc1ccc([Si](c2ccccc2)(c2ccccc2)c2ccc(CBr)cc2)cc1 | 8% |
| O=C1OC(C2OC(=O)C(=O)C2C(=O)c2ccc(Cl)cc2)C(C(=O)c2ccc(Cl)cc2)C1=O (stereo not given) | 37% |
| Cc1ccc2c(c1)NC(=O)C(N=[N+]=[N-])(c1ccccc1)C2=O (stereo not given) | 93% (active) |
| NC(=O)C1CCCN1C(=O)C1CCCN(Cc2cc(CN3CCCC(C(=O)N4CCCC4C(N)=O)C3)cc(CN3CCCC(C(=O)N4CCCC4C(N)=O)C3)c2)C1 (stereo not given) | -21% |
| CCCCN(CCCC)CC(O)Cc1cc2ccccc2c2ccccc12 (stereo not given) | 44% |
| CN(/N=C\c1cccc([N+](=O)[O-])c1)C(c1cccc([N+](=O)[O-])c1)N(C)/N=C/c1cccc([N+](=O)[O-])c1 (stereo not given) | 45% |
| O=C(CCl)NC(=O)N(/N=C/c1ccco1)c1ccccc1 | 60% |
| CC1CCN(CCCOC(=O)c2ccccc2)CC1 | 56% |
| COC(=O)C1=C(C(=O)OC)C2C(C)=CC(C)=CN2C(C(=O)OC)=C1C(=O)OC (stereo not given) | 2% |
| CO/N=C/c1ccc([N+](=O)[O-])s1 | 80% (active) |
| N/C(=N\N=C/c1ccc(O)c(O)c1O)NO | 21% |
| CC1=C[P+](c2ccccc2)(c2ccccc2)C=C(c2ccccc2)O1 | 98% (active) |
| CC(C)SC(=S)Nc1ccc(Cl)c([N+](=O)[O-])c1 | 99% (active) |
| Nc1ccc2oc(=O)c3ccccc3c2c1 | 69% |
| CCCCCSc1nc2ncnc(N)c2[nH]1 | 9% |
| CC(C)Cn1cnc2c(SCc3cccc(F)c3)nc(N)nc21 | 12% |

Same assay, conditions: S. cerevisiae mec2-1 strain, at 50.0 µM, active compounds read high

| Compound | growth inhibition |
| --- | --- |
| Cc1cc2c(Br)cc(Br)c(O)c2nc1C(=O)c1ccccc1 | 19.5% |
| N=C1c2ccccc2-c2ccccc21 | 37.2% |
| COc1ccc(-c2cn(-c3ccccc3)c3ncnc(N)c23)cc1 | 11.8% |
| Nc1ccc(N=Nc2ccccc2)c2ccccc12 | 99% (active) |
| CS(=O)(=O)C(=Cc1ccccc1Cl)S(C)(=O)=O | -1.65% |
| O=C1c2ccccc2C(=O)c2sc(Nc3cc(Cl)ccc3Cl)nc21 | 88.2% (active) |
| COC1=CC(=O)c2c(O)c3c(c(O)c2C1=O)C=C(C)OC3O (stereo not given) | 88% (active) |
| NC(=S)N/N=C1\NC(=O)/C(=C/c2ccc3c(c2)OCO3)S1 | -40.6% |
| CCN(CC)P(=S)(c1ccccc1CCP(=S)(c1ccccc1)c1ccccc1)N(CC)CC | 98.6% (active) |
| CCC(=O)Oc1c(Cl)cc(Cl)c(Cl)c1Cl | 14.2% |
| CCOC(=O)C(C)(C)C | -8.2% |
| COC1=CC(=O)c2ncccc2C1=O | 78.5% (active) |
| O=C1CCSC(=S)N1c1ccccc1C(F)(F)F | 99.5% (active) |
| O=C1c2cccc(NCCNCCO)c2C(=O)c2cccc(NCCNCCO)c21 | 7% |
| CCOc1cc2c(cc1O)CC[C@@H]1[C@@H]2CC[C@]2(C)[C@@H](O)CC[C@@H]12 | -10.4% |
| S=C(N/N=C/c1ccccn1)N1CC2CCC(CC2)C1 | 93.5% (active) |
| COc1ccc(Nc2nc3ccccc3s2)cc1 | 35.4% |
| O=C(OCC1OC(OCC(OC(=O)c2ccccc2)C(OC(=O)c2ccccc2)C(OC(=O)c2ccccc2)c2cnn(-c3ccccc3)n2)C(OC(=O)c2ccccc2)C(OC(=O)c2ccccc2)C1OC(=O)c1ccccc1)c1ccccc1 (stereo not given) | 94.8% (active) |
| O=C(CBr)Nc1ccc(Cc2ccc(NC(=O)CBr)cc2)cc1 | 98.7% (active) |
| CCOC(=O)Sc1nc2ccccc2[nH]1 | 25.2% |

| Compound | growth inhibition |
| --- | --- |
| C=C1OC(=O)C(=O)N1CC(=O)O | 5.4% |
| Nc1ncnc2c1ncn2C1OCC(O)C1O (stereo not given) | 78.2% (active) |
| CCOC(=O)C(Cc1cc(I)c(Oc2ccc(OC)cc2)c(I)c1)NC(C)=O (stereo not given) | 83.2% (active) |
| BrCc1ccc([Si](c2ccccc2)(c2ccccc2)c2ccc(CBr)cc2)cc1 | 20.1% |
| O=C1OC(C2OC(=O)C(=O)C2C(=O)c2ccc(Cl)cc2)C(C(=O)c2ccc(Cl)cc2)C1=O (stereo not given) | 11.8% |
| Cc1ccc2c(c1)NC(=O)C(N=[N+]=[N-])(c1ccccc1)C2=O (stereo not given) | 91.3% (active) |
| NC(=O)C1CCCN1C(=O)C1CCCN(Cc2cc(CN3CCCC(C(=O)N4CCCC4C(N)=O)C3)cc(CN3CCCC(C(=O)N4CCCC4C(N)=O)C3)c2)C1 (stereo not given) | 40.7% |
| CCCCN(CCCC)CC(O)Cc1cc2ccccc2c2ccccc12 (stereo not given) | 48.6% |
| CN(/N=C\c1cccc([N+](=O)[O-])c1)C(c1cccc([N+](=O)[O-])c1)N(C)/N=C/c1cccc([N+](=O)[O-])c1 (stereo not given) | 48.4% |
| O=C(CCl)NC(=O)N(/N=C/c1ccco1)c1ccccc1 | 47% |
| CC1CCN(CCCOC(=O)c2ccccc2)CC1 | 30.5% |
| COC(=O)C1=C(C(=O)OC)C2C(C)=CC(C)=CN2C(C(=O)OC)=C1C(=O)OC (stereo not given) | 5.8% |
| CO/N=C/c1ccc([N+](=O)[O-])s1 | 16.6% |
| N/C(=N\N=C/c1ccc(O)c(O)c1O)NO | 17.8% |
| CC1=C[P+](c2ccccc2)(c2ccccc2)C=C(c2ccccc2)O1 | 88.1% (active) |
| CC(C)SC(=S)Nc1ccc(Cl)c([N+](=O)[O-])c1 | 99.6% (active) |
| Nc1ccc2oc(=O)c3ccccc3c2c1 | 36.6% |
| CCCCCSc1nc2ncnc(N)c2[nH]1 | -2.95% |
| CC(C)Cn1cnc2c(SCc3cccc(F)c3)nc(N)nc21 | 8.05% |
